Assay results: PubChem BioAssay (Tox21)
Values joined by “and” are separate entries in the source; they are usually repeats but may differ in a detail not shown here. Equal entries are not always repeated. Records with an inconclusive call do not appear. Active and inactive are the calls of the source. Unless noted, the call rests on the fitted dose curve; in most records, active means well fitted curve in the direction sought with a large enough effect in the repeat runs; inconclusive means weak or mixed curves; inactive means no such curve, though single readings can be large; an effect the other way counts as inactive or inconclusive.

Tests used:
[1] = qHTS assay to identify small molecule antagonists of the glucocorticoid receptor (GR) signaling pathway - cell viability counter screen (AID 720693); further: nearly all actives have a fitted effect of over 55% in size
[2] = qHTS assay for identifying genotoxic compounds that show differential cytotoxicity against isogenic chicken DT40 cell lines with known DNA damage response pathways - Rev3 mutant cell line (AID 743014); further: nearly all actives have a fitted effect of over 55% in size; further: potency means the concentration at half of the fitted maximal effect
[3] = qHTS assay for identifying genotoxic compounds that show differential cytotoxicity against isogenic chicken DT40 cell lines with known DNA damage response pathways - Rad54/Ku70 mutant cell line (AID 743015); further: nearly all actives have a fitted effect of over 60% in size; further: potency means the concentration at half of the fitted maximal effect
[4] = qHTS assay to identify small molecule antagonists of the androgen receptor (AR) signaling pathway - cell viability counter screen (AID 743033; further: nearly all actives have a fitted effect of over 45% in size)
[5] = qHTS assay to identify small molecule antagonists of the thyroid receptor (TR) signaling pathway - cell viability counter screen (AID 743064); further: nearly all actives have a fitted effect of over 50% in size; further: potency means the concentration at half of the fitted maximal effect
Outline: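 In rat pituitary GH3.TRE-Luc reporter cells co-exposed to compound and 1 nM T3 for 23.5 h, cytotoxicity was assessed with CellTiter-Fluor in the same wells, read by fluorescence.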

[6] = qHTS assay to identify small molecule antagonists of the androgen receptor (AR) signaling pathway using the MDA cell line - cell viability counter screen (AID 743041; further: nearly all actives have a fitted effect of over 45% in size)
Outline: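 MDA-kb2 AR-luc human breast carcinoma cells (MMTV-luciferase, AR/GR responsive) were treated with compounds plus R1881 agonist for 16 h at 37 °C. Viability was read as CellTiter-Fluor fluorescence in the same wells as the reporter assay.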

[7] = qHTS assay for identifying genotoxic compounds that show differential cytotoxicity against isogenic chicken DT40 cell lines with known DNA damage response pathways - wild type cell line (AID 743012); further: nearly all actives have a fitted effect of over 60% in size; further: potency means the concentration at half of the fitted maximal effect
Outline: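 Cells (DT40 wild type, 300/well) are treated with DMSO-dissolved compounds after a ~0.5 h pre-incubation and kept 40 h at 37 C/5% CO2. Viability is then measured by CellTiter-Glo luminescence following 30 min at room temperature.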

[8] = molecular target: Androgen receptor (Homo sapiens) (UniProt P10275); assay: qHTS assay to identify small molecule agonists of the androgen receptor (AR) signaling pathway using the MDA cell line (AID 743040; further: nearly all actives have a fitted effect of over 20% in size)
Chain of Androgen receptor (Homo sapiens) (P10275 whole entry, looked up): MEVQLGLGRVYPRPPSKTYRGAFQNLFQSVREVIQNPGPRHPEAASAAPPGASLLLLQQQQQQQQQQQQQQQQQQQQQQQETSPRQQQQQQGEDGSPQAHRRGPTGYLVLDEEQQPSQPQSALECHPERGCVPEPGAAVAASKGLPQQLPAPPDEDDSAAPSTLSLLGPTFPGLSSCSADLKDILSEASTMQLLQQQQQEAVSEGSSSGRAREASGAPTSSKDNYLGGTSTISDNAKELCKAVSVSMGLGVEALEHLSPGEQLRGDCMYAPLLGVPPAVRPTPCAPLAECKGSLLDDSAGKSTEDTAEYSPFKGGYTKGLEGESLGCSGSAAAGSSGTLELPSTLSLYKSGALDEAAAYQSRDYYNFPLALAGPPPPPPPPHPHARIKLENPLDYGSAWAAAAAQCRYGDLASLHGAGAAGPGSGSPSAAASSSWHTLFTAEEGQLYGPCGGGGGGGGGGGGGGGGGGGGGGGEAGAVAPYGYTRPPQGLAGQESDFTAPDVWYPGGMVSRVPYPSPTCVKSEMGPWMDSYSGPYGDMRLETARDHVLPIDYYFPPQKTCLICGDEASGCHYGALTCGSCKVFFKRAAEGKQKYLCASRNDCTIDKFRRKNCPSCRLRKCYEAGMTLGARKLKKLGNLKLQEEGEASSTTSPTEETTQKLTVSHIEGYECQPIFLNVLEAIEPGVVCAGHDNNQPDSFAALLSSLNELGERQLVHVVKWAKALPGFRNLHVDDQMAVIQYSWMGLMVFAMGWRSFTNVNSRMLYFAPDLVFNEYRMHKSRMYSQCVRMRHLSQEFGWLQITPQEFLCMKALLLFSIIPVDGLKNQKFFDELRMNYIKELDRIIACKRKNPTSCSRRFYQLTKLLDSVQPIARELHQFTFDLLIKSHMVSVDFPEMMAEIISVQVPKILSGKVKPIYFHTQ
Outline: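 MDA-kb2 breast carcinoma cells stably carrying an MMTV-driven luciferase reporter (AR- and GR-responsive) were seeded and held 5 h at 37C, 0% CO2, then exposed to compounds in DMSO for 16 h. Luminescence was read 30 min after ONE-Glo addition.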

[9] = molecular target: Androgen receptor (Homo sapiens) (UniProt P10275); assay: qHTS assay to identify small molecule antagonists of the androgen receptor (AR) signaling pathway using the MDA cell line (AID 743042; further: nearly all actives have a fitted effect of over 55% in size)
Outline: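 MDA-kb2 cells (human breast carcinoma, stably carrying an MMTV-luciferase reporter responsive to AR and GR) were plated at 3,000 cells/well and preincubated 5 hr at 37C, then given compound plus R1881 agonist for 16 h. ONE-Glo luminescence was read.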

[10] = molecular target: Androgen receptor (Homo sapiens) (UniProt P10275); assay: qHTS assay to identify small molecule agonists of the androgen receptor (AR) signaling pathway (AID 743036; active means well fitted activation curve with a large enough effect in the signal ratio in the repeat runs, with a control signal flat, not every such curve was filed as active; the % refers to the signal ratio)
Outline: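 Cell-based FRET reporter assay: HEK293 line with a UAS-beta-lactamase construct, compounds added in DMSO, 16 h exposure at 37C, then 2 h substrate step at room temperature and fluorescence intensity read.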
On the % scale 0 is the no-effect control and ±100 the full control effect.

O=P(O)(O)c1ccccc1
inactive: Potency [1] | Potency [2] | Potency [3] | Potency [4] | Potency [5]

C=C(C)[C@H]1CN[C@H](C(=O)O)[C@H]1CC(=O)O
inactive: Potency [1] | Potency [4] | Potency [6] | Potency [5]

BrCc1ccc(Br)cc1
inactive: Potency [7] | Potency [2] | Potency [3] | Potency [4] | outcome [8] | Potency [6] | Potency [9] | Potency [5]

CCCCCCC(=O)CCCCCC/C=C/C[C@@H](O)[C@H](O)[C@@](N)(CO)C(=O)O
inactive: Potency [4] | Potency [6] | Potency [5]
active: Potency [7] 23.7 nM and 10.6 nM | Potency [2] 21.1 nM and 11.9 nM | Potency [3] 26.6 nM and 13.3 nM

N#CC(Br)(Br)C(N)=O
active: Potency [2] 61.1 µM | Potency [3] 61.1 µM
inactive: Potency [1] | Potency [5]

CCNc1nc(NCC)nc(SC)n1
inactive: Potency [1] | Potency [4] | Potency [6] | Potency [5]

CC(C)c1ccc(O)cc1
inactive: Potency [1] | Potency [7] | Potency [4] | Potency [6] | Potency [5]

CC(C)(N)Cc1ccc(Cl)cc1
inactive: Potency [1] | Potency [3] | Potency [4] | Potency [6]

O=C(O)C(F)(F)C(F)(F)C(F)(F)C(F)(F)C(F)(F)C(F)(F)F
inactive: Potency [1] | Potency [2] | Potency [3] | Potency [4] | Potency [6] | Potency [5]

CNC(=O)Oc1cc(C)c(N(C)C)c(C)c1
inactive: Potency [1] | Potency [4] | Potency [6] | Potency [5]

CC[C@H](O)C(C[C@H](C)N(C)C)(c1ccccc1)c1ccccc1
active: Potency [7] 62.3 µM
inactive: Potency [1] | Potency [4]

CC(C)(C1CCC(O)CC1)C1CCC(O)CC1 (stereo not drawn)
inactive: Potency [1] | Potency [7] | Potency [3] | Potency [4] | Potency [5]

C=C(Cl)CCl
inactive: Potency [7] | Potency [2] | Potency [3] | Potency [4] | Potency [6]

NC1(c2ccccc2)CCCCC1
inactive: Potency [1] | Potency [4]
active: Potency [7] 60.6 µM | Potency [5] 42.9 µM

CCC(=O)OC1(c2ccccc2)CCN(C)CC1
inactive: Potency [1] | Potency [3] | Potency [4]

O=C(NC(=O)c1c(F)cccc1F)Nc1cc(Cl)c(F)c(Cl)c1F
inactive: Potency [1] | Potency [4] | Potency [6] | Potency [5]
active: Potency [7] 8.42 µM

C=CC1(C)OC(=O)N(c2cc(Cl)cc(Cl)c2)C1=O (stereo not drawn)
inactive: Potency [1] | Potency [7] | Potency [4] | Potency [5]
active: Potency [3] 61.1 µM

C#CCOC(=O)/C=C(C)/C=C/CC(C)CCCC(C)C (stereo not drawn)
inactive: Potency [1] | Potency [7] | Potency [4] | Potency [5]

CCOP(=S)(OCC)Oc1ccc(Cl)cc1Cl
inactive: Potency [1] | Potency [2] | Potency [3] | Potency [4] | Potency [5]

CC(C)NCC(O)c1ccc([N+](=O)[O-])cc1 (stereo not drawn)
inactive: Potency [7] | Potency [2] | Potency [3] | Potency [4] | Potency [6] | Potency [5]

S=C=S
inactive: Potency [7] | Potency [2] | Potency [3] | Potency [4] | Potency [6] | Potency [5]

COc1ccccc1OC
inactive: Potency [1] | Potency [2] | Potency [3] | Potency [4] | Potency [5]

O=S1(=O)OCCO1
inactive: Potency [7] | Potency [2] | Potency [3] | Potency [4] | outcome [10] | outcome [8] | Potency [6] | Potency [9] | Potency [5]

CCOC(=O)NC(C)(C)Cc1ccc(Cl)cc1
inactive: Potency [1] | Potency [4] | outcome [10] | outcome [8] | Potency [6] | Potency [9] | Potency [5]

Clc1cc2c(cc1Cl)Oc1cc(Cl)c(Cl)cc1O2
inactive: activity change, negative = cytotoxicity [7] 0.129% [at 0.343 µM] | activity, negative = cytotoxicity [2] 4.17% [at 0.343 µM] | activity change, negative = cytotoxicity [3] 7.26% [at 0.345 µM] | activity change, negative = cytotoxicity [4] -3.41% [at 0.284 µM] | activation [10] -3.9% [at 0.28 µM] | activity change [8] 5.01% [at 0.341 µM] | viability change, negative = cytotoxic [6] -3.89% [at 0.341 µM] | activity change, negative = inhibition [9] -2.57% [at 0.341 µM] | activity change, negative = cytotoxic [5] 5.73% [at 0.341 µM]

C(COCC1CO1)OCC1CO1 (stereo not drawn)
active: Potency [7] 6.86 µM | Potency [2] 1.54 µM | Potency [3] 8.63 µM
inactive: Potency [4] | Potency [6] | Potency [5]

COc1ccc(C=O)cc1O
inactive: Potency [7] | Potency [2] | Potency [3] | Potency [4] | outcome [8] | Potency [6] | Potency [9] | Potency [5]

C=CC=O
inactive: Potency [7] | Potency [2] | Potency [3] | Potency [4]

CCCOc1nn(C(=O)NS(=O)(=O)c2ccccc2C(=O)OC)c(=O)n1C
inactive: Potency [1] | Potency [7] | Potency [3] | outcome [10] | outcome [8] | Potency [6] | Potency [9] | Potency [5]

ClCC1CO1 (stereo not drawn)
inactive: Potency [7] | Potency [2] | Potency [3] | Potency [4] | Potency [6] | Potency [5]
